In PubChem BioAssay (NCATS):
Inconclusive results are not listed. Activity calls are given as the source filed them. Unless noted, the call rests on the fitted dose curve; in most records, active means well fitted curve in either direction with a large enough effect (not every such curve was filed as active); inconclusive means small, poorly fitted or top-dose-only effect, or another doubt; inactive means flat fitted curve, though single readings scatter.

What was measured:
[1] = target: Lysosomal acid glucosylceramidase (Homo sapiens) (UniProt P04062); assay: Glucocerebrosidase-p2 (AID 348; in the data active means potency below about 10 µM; further: potency means the concentration at half of the fitted maximal effect); conditions: purified GBA, blue fluorogenic substrate, 40 min
Lysosomal acid glucosylceramidase (Homo sapiens), sequence (P04062 whole entry, looked up): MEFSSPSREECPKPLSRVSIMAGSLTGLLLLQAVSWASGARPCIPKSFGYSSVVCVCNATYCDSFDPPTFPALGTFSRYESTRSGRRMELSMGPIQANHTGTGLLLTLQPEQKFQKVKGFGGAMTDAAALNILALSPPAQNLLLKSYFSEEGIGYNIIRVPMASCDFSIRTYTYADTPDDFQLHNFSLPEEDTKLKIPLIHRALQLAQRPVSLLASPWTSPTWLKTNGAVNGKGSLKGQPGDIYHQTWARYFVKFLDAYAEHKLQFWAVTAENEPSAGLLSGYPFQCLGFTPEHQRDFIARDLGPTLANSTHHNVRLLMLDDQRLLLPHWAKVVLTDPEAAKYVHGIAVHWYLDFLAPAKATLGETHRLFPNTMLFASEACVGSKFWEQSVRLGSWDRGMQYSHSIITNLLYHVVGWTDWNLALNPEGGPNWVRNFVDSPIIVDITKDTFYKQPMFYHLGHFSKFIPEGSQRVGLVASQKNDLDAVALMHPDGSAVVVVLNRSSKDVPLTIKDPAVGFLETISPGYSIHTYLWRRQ
How it was run: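 Compounds titrated from 0.6 nM upwards against 0.2 nM enzyme in pH 5.9 citric acid/KH2PO4, taurocholate, tween-20; blue fluorogenic substrate 80 uM, 40 min room temperature, stopped and read Ex 365/Em 440 for AC50.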

[2] = AP1 Signaling Pathway (AID 357); conditions: ME-180 AP-1-bla reporter, EGF-induced, beta-lactamase ratio, 5 h; at 7.69 µM (top of the series) unless noted; further: on the % scale 0 is the no-effect control and ±100 the full control effect
How it was run: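 In this screen, ME-180 cells in Opti-MEM with 0.5% dialyzed FBS received EC50 EGF and compound titrations for 5 h. AP-1 reporter beta-lactamase was detected via CCF4 ratio, giving AC50 for positive and negative modulators.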

[3] = target: Cytochrome P450 1A2 (Homo sapiens) (UniProt P05177); assay: p450-cyp1a2 (AID 410; calls by dose curve; further: potency means the concentration at half of the fitted maximal effect;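 on activity change, negative = inhibition: -100% = full effect of reference inhibitor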); conditions: recombinant CYP1A2, luciferin-ME demethylation, luminescence; series mostly up to 57 µM
Cytochrome P450 1A2 (Homo sapiens), sequence (P05177 whole entry, looked up): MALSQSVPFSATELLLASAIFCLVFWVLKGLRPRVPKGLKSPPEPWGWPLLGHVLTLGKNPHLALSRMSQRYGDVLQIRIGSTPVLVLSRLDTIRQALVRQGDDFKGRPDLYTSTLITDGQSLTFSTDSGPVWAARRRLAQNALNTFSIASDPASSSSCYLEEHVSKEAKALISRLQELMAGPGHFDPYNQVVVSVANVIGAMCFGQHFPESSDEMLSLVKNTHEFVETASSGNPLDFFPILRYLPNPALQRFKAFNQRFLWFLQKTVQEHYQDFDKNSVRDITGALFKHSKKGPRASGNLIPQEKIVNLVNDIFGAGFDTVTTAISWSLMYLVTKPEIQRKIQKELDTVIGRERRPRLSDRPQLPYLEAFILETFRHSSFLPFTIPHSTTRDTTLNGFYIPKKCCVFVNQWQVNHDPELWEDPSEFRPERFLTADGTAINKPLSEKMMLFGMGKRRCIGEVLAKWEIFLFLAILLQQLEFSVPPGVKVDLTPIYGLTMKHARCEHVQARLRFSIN
How it was run: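 Inhibition was calculated relative to 57 uM furafylline (full inhibition). The reaction used human CYP1A2 at 20nM with Luciferin-ME at its Km, 100uM, driven by an NADPH-regenerating system for 60 min at room temperature.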

[4] = NFAT Signaling Pathway (AID 444); conditions: Jurkat NFAT-bla M1, carbachol, beta-lactamase ratio, 5 h; at 7.69 µM (top of the series) unless noted;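 further: carbachol stimulus at about its EC50 of 1 µM final; on the % scale 0 is the no-effect control and ±100 the full control effect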
How it was run: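 Read-out: CCF4 FRET ratio (460 nm/530 nm) after 1 h RT dye loading, used for %activity and AC50 from titration series. Cells: Jurkat NFAT-β-lactamase/M1 line, treated with compound plus 1 uM carbachol for 5 h, 37 °C.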

[5] = Stat Signaling Pathway (AID 446); conditions: ME-180 SIE beta-lactamase reporter, IL-6 stimulated, 5 h; at 7.69 µM (top of the series) unless noted;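 further: ME-180 cervical cancer cells given 40 pM IL-6 alongside compound; SIE-controlled beta-lactamase reporter measured as 460/530 nm FRET emission ratio; on the % scale 0 is the no-effect control and ±100 the full control effect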
How it was run: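 IL-6/STAT signaling read in ME-180 cells via an SIE beta-lactamase reporter. Stimulus was 40 pM IL-6 (its AC50) for 5 hrs, so both activation and inhibition register.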

[6] = target: Glucocorticoid receptor (Homo sapiens) (UniProt P04150); assay: GR-EFC Redistribution (AID 451; calls by dose curve; further: potency means the concentration at half of the fitted maximal effect); conditions: CHO-K1 GR-EFC translocation, beta-gal luminescence, 2 h
Glucocorticoid receptor (Homo sapiens), sequence (P04150 whole entry, looked up, the tested form may be a part): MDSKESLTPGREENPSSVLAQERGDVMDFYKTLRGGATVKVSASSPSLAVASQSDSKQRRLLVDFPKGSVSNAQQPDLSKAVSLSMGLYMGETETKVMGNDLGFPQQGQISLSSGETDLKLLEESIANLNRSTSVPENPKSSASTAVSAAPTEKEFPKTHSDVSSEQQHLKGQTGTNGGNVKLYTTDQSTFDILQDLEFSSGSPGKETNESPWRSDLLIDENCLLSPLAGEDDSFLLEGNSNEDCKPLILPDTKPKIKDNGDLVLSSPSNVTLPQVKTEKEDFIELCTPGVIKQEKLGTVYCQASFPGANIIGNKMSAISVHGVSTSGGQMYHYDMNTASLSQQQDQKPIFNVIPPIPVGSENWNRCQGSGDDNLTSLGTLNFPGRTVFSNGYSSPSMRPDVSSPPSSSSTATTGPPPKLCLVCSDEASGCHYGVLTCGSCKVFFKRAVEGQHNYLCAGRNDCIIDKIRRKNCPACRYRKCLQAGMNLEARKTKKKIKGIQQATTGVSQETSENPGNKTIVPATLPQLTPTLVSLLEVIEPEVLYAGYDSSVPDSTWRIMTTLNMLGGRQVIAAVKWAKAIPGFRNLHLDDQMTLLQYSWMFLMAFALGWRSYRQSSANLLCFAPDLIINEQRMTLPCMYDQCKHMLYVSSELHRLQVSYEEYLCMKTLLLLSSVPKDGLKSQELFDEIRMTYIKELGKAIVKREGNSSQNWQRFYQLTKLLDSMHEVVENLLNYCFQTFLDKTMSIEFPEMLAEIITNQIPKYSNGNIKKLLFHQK
How it was run: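 Translocation of GR-ED fusion to nuclear EA restores b-gal, read by luminescence after 1 h room-temperature detection. Engineered CHO-K1 biosensor cells, 1,000/well, exposed 2 h at 37 C to titrations up to 46 uM final.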

[7] = target: Mitogen-activated protein kinase 10 (Mus musculus) (UniProt Q61831); assay: JNK3 AlphaScreen Assay (AID 530); conditions: JNK3 lysate, c-Jun phosphorylation; series mostly up to 57.1 µM;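 further: kinase came from lysate of stimulated human HepG2 cells; signal reports phosphorylation of biotinylated GST-cJun 1-79 at Ser73 with 10 µM ATP; on the % scale 0 is the no-effect control and ±100 the full control effect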
How it was run: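 Room-temperature AlphaScreen kinase assay; pre-activated HepG2 lysate as JNK3 source, biotin-GST-cJun(1-79) substrate, 10 uM ATP, compound 15 min preincubation.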

[8] = target: 3',5'-cyclic-AMP phosphodiesterase 4B (Homo sapiens) (UniProt Q07343); assay: qHTS Assay for Inhibitors of PDE-IV (AID 607; active means well fitted activation curve with a large enough effect in the main read-out, with a control signal flat, not every such curve was filed as active; further: % of control where 0% means no effect); conditions: HEK293 ACTOne CNG channel cells, membrane potential fluorescence; series mostly up to 22.9 µM
3',5'-cyclic-AMP phosphodiesterase 4B (Homo sapiens), sequence (Q07343 whole entry, looked up): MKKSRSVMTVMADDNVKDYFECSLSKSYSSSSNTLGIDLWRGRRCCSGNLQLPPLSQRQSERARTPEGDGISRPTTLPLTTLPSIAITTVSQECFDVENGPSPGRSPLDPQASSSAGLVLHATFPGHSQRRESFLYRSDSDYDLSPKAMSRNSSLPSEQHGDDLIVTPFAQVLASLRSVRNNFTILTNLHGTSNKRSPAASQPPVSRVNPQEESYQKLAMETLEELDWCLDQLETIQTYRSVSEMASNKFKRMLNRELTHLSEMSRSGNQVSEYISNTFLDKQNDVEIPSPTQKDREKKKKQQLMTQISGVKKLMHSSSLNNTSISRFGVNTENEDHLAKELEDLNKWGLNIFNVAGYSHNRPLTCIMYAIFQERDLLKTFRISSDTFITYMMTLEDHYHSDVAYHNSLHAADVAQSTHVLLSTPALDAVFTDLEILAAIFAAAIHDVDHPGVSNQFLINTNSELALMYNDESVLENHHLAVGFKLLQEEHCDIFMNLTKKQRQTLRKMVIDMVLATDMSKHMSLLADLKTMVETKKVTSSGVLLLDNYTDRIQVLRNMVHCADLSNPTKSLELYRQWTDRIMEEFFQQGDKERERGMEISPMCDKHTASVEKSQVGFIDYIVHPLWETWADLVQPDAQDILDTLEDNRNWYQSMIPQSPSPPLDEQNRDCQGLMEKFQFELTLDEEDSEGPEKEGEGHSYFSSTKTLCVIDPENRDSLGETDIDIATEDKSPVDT
How it was run: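 Live HEK293 cells with a modified cyclic nucleotide-gated (CNG) channel report intracellular cAMP via membrane-potential dye fluorescence (ex 535/em 590 nm). Endogenous PDE-IV was targeted. Compounds were tested at up to 22.9 uM final; RO 20-1724 100 uM served as control.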

[9] = Primary qHTS for small molecule stabilizers of the endoplasmic reticulum resident proteome: Secreted ER Calcium Modulated Protein (SERCaMP) assay (AID 1508630; active means well fitted curve in the direction sought with a large enough effect; an effect the other way counts as inactive or inconclusive; further: on the % scale 0 is the no-effect control and ±100 the full control effect); conditions: SH-SY5Y GLuc-SERCaMP (Gaussia luciferase released on ER calcium loss) secretion, thapsigargin, luminescence; series mostly up to 38.4 µM
How it was run: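 GLuc-SERCaMP-expressing SH-SY5Y cells, pretreated 16 h with compound, are challenged with thapsigargin to empty ER calcium stores; after 4 h, coelenterazine is added directly to the medium and luminescence is imaged.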

[10] = target: Cytochrome P450 3A4 (Homo sapiens) (UniProt P08684); assay: qHTS Assay for Inhibitors and Substrates of Cytochrome P450 3A4 (AID 884; active means well fitted curve in the direction sought with a large enough effect; an effect the other way counts as inactive or inconclusive; further: nearly all actives have a fitted effect of over 50% in size; further: potency means the concentration at half of the fitted maximal effect); conditions: recombinant CYP3A4, Luciferin-PPXE luminescence; series mostly up to 57.1 µM
Cytochrome P450 3A4 (Homo sapiens), sequence (P08684 whole entry, looked up): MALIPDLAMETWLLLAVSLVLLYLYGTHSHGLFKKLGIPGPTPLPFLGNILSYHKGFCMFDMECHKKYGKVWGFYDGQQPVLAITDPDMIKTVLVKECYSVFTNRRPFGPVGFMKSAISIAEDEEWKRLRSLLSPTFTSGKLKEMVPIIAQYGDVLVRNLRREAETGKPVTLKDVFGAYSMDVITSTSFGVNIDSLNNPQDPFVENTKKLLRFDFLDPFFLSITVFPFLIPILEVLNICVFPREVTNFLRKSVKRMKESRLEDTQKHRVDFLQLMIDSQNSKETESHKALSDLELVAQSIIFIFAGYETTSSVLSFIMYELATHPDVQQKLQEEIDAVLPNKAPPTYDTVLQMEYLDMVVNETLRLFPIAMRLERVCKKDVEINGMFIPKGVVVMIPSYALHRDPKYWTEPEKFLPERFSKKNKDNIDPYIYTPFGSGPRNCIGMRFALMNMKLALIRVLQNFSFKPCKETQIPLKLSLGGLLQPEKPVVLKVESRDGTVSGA
How it was run: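 20 nM human CYP3A4 with 25 uM Luciferin-PPXE (at KM) in 200 mM KPO4, preincubated 10 min with compound; NADPH regeneration started a 60 min RT reaction. Luciferin detected by luminescence, normalized to 57 uM ketoconazole as full inhibition.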

[11] = target: Cytochrome P450 3A4 (Homo sapiens) (UniProt P08684); assay: qHTS Assay for Activators of Cytochrome P450 3A4 (AID 885; active means well fitted curve in the direction sought with a large enough effect; an effect the other way counts as inactive or inconclusive; further: nearly all actives have a fitted effect of over 65% in size; further: potency means the concentration at half of the fitted maximal effect); conditions: recombinant CYP3A4, Luciferin-PPXE luminescence, 60 min; series mostly up to 57.1 µM
How it was run: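 Quantitative HTS format: compounds preincubated with 20nM human CYP3A4 and Luciferin-PPXE substrate at KM, reaction started by NADPH regeneration, stopped after 60 min, luciferase luminescence read 20 min later.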

[12] = target: Cytochrome P450 2C9 (Homo sapiens) (UniProt P11712); assay: qHTS Assay for Inhibitors and Substrates of Cytochrome P450 2C9 (AID 883; active means well fitted curve in the direction sought with a large enough effect; an effect the other way counts as inactive or inconclusive; further: nearly all actives have a fitted effect of over 60% in size; further: potency means the concentration at half of the fitted maximal effect); conditions: recombinant CYP2C9, luciferin-H luminescence, 60 min; series mostly up to 57.1 µM
Cytochrome P450 2C9 (Homo sapiens), sequence (P11712 whole entry, looked up): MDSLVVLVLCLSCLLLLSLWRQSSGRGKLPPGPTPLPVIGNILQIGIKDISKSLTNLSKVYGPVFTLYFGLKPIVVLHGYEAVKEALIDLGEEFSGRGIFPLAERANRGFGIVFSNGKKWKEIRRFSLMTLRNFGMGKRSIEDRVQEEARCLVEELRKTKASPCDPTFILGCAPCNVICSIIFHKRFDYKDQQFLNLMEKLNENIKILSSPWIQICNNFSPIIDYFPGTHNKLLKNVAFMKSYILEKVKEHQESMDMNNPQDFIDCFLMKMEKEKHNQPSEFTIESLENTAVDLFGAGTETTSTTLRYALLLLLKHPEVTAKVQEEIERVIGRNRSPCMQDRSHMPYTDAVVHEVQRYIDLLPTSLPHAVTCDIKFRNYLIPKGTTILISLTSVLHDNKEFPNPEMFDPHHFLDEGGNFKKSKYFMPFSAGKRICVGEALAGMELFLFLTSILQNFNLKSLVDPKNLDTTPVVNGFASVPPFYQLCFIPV
How it was run: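 Luminescent read-out of deoxyluciferin hydroxylation, normalized to 57uM sulphaphenazole (AC100). Reaction: 10nM enzyme, 100uM Luciferin-H (equal to KM), 25mM KPO4, 10 min compound preincubation, then 60 min with NADPH regeneration, both at 37C.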

[13] = target: Cytochrome P450 2C19 (Homo sapiens) (UniProt P33261); assay: qHTS Assay for Inhibitors and Substrates of Cytochrome P450 2C19 (AID 899; active means well fitted curve in the direction sought with a large enough effect; an effect the other way counts as inactive or inconclusive; further: nearly all actives have a fitted effect of over 60% in size; further: potency means the concentration at half of the fitted maximal effect); conditions: recombinant CYP2C19, luciferin-H EGE luminescence; series mostly up to 57.1 µM
Cytochrome P450 2C19 (Homo sapiens), sequence (P33261 whole entry, looked up): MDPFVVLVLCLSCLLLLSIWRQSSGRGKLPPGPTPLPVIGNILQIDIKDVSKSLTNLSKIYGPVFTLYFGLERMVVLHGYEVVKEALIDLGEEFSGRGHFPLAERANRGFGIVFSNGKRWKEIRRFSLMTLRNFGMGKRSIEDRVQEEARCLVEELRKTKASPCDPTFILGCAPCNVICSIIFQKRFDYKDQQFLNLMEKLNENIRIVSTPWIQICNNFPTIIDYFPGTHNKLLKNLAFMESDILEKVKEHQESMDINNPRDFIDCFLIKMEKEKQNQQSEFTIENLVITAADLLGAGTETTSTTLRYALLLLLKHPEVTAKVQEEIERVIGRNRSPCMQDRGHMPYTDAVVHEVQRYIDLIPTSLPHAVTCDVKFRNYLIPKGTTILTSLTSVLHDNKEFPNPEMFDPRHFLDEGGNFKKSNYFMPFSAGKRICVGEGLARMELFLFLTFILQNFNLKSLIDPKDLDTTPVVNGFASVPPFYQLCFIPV
How it was run: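 Luminescence readout of luciferin formed from 10uM Luciferin-H EGE (KM level) by 5 nM CYP2C19 in 50mM KPO4. 60 min NADPH-driven reaction at 37C after 10 min compound preincubation; data scaled to 57uM ketoconazole inhibition.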

[14] = target: Cytochrome P450 2D6 (Homo sapiens) (UniProt P10635); assay: qHTS Assay for Inhibitors and Substrates of Cytochrome P450 2D6 (AID 891; active means well fitted curve in the direction sought with a large enough effect; an effect the other way counts as inactive or inconclusive; further: nearly all actives have a fitted effect of over 60% in size; further: potency means the concentration at half of the fitted maximal effect); conditions: recombinant CYP2D6, luciferin-ME EGE luminescence; series mostly up to 57.1 µM
Cytochrome P450 2D6 (Homo sapiens), sequence (P10635 whole entry, looked up): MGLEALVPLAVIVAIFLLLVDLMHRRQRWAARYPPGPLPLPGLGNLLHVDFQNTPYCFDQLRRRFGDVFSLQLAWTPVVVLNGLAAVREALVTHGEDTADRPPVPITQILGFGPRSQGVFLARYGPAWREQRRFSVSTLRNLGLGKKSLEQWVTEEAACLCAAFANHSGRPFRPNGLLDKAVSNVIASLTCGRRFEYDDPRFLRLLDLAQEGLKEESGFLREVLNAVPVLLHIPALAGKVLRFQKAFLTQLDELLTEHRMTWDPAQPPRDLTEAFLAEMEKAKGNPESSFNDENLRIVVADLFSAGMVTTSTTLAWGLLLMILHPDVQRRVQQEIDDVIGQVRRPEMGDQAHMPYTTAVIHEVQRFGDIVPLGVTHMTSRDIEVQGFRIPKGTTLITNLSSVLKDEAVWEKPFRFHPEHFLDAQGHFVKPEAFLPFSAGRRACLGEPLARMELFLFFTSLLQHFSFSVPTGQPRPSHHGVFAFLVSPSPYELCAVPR
How it was run: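 Human CYP2D6 (5 nM) with 30 uM Luciferin-ME EGE (at Km) in 100 mM KPO4, compound preincubated 10 min, then NADPH regeneration system for 60 min at room temperature. Luciferin read by luminescence; normalized to 1.43 uM quinidine.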

[15] = qHTS Assay for Identification of Small Molecule Agonists for Hypoxia Response Element Signaling Pathway (AID 914; active means well fitted activation curve with a large enough effect in the signal ratio, with a control signal flat, not every such curve was filed as active; the % refers to the signal ratio; further: % of control where 0% means no effect); conditions: ME-180 (cervical carcinoma) HRE-bla reporter, beta-lactamase ratio, CoCl2, 17 h; activation: active compounds read high
How it was run: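 In Opti-MEM containing 0.5% dialyzed FBS and 10 mM HEPES, ME-180 HRE-bla cells received a compound titration and EC50 CoCl2. They were incubated 17 hours, then CCF4-loaded 2.5 hours at room temperature before ratio reading.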

O=C(c1cnccn1)N1CCC2(CC1)CCN(c1ccccc1)CC2
inactive: Potency [1] > 11.4 µM | activity change, negative = inhibition [2] -3.01% | Potency [3] | activity change, negative = inhibition [4] 9.49% | activity, negative = inhibition [5] -24.3% | Potency [6] > 46 µM | Potency [7] | Potency [8] | outcome [9]

O=C(c1cccc(F)c1)N1CCC2(CC1)CCN(c1ncccn1)CC2
active: Potency [3] 10 µM | Potency [11] 7.94 µM
inactive: Potency [1] > 11.4 µM | activity change, negative = inhibition [2] -6.18% | activity change, negative = inhibition [4] 2.49% | activity, negative = inhibition [5] -11.5% | Potency [6] > 46 µM | Potency [7] | Potency [8] | Potency [10] | outcome [9]

COCC(=O)N1CCC2(CC1)CN(C(=O)Nc1ccccc1)C2
active: Potency [3] 12.6 µM | Potency [12] 1.58 µM | Potency [13] 5.01 µM
inactive: Potency [1] > 11.4 µM | activity change, negative = inhibition [2] 7.47% | activity change, negative = inhibition [4] 18.9% | activity, negative = inhibition [5] -7.39% | Potency [6] > 46 µM | Potency [7] | Potency [8] | outcome [9]

O=C(c1cc(C(F)(F)F)cc(C(F)(F)F)c1)N1CCC2(CC1)CN(c1ncccn1)C2
inactive: Potency [1] > 11.4 µM | activity change, negative = inhibition [2] -14.3% | Potency [3] | activity change, negative = inhibition [4] 31% | activity, negative = inhibition [5] 1.12% | Potency [6] > 46 µM | Potency [7] | Potency [8] | Potency [12] | Potency [14] | Potency [13] | outcome [9]

Cc1noc(C)c1C(=O)N1CCC2(CCN(Cc3nccs3)CC2)CC1
active: Potency [3] 12.6 µM
inactive: Potency [1] > 11.4 µM | activity change, negative = inhibition [2] 11.4% | activity change, negative = inhibition [4] -0.611% | activity, negative = inhibition [5] 11.5% | Potency [6] > 46 µM | Potency [7] | Potency [8] | outcome [9]

COc1ccc(NC(=O)N2CCC3(CC2)CCN(C(=O)c2ccco2)CC3)cc1
active: Potency [3] 20 µM
inactive: Potency [1] > 11.4 µM | activity change, negative = inhibition [2] -4.61% | activity change, negative = inhibition [4] 3.53% | activity, negative = inhibition [5] -1.71% | Potency [6] > 46 µM | Potency [7] | Potency [8] | outcome [9]

O=C(c1cnccn1)N1CCC2(CC1)CCN(c1ccccn1)CC2
active: Potency [11] 15.8 µM
inactive: Potency [1] > 11.4 µM | activity change, negative = inhibition [2] -11.4% | Potency [3] | activity change, negative = inhibition [4] -4.5% | activity, negative = inhibition [5] 3.98% | Potency [6] > 46 µM | Potency [7] | Potency [8] | Potency [10] | outcome [9]

O=C(Oc1ccccc1)N1CCC2(CC1)CN(c1ncccn1)C2
inactive: Potency [1] > 11.4 µM | activity change, negative = inhibition [2] -11.2% | activity change, negative = inhibition [4] -7.82% | activity, negative = inhibition [5] -0.184% | Potency [6] > 46 µM | Potency [7] | Potency [8] | Potency [10] | outcome [9]
active: Potency [3] 25.1 µM | Potency [11] 15.8 µM

O=S(=O)(c1ccccc1)N1CCC2(CC1)CN(C(c1ccccc1)c1ccccc1)C2
inactive: Potency [1] > 11.4 µM | activity change, negative = inhibition [2] 15.1% | Potency [3] | activity change, negative = inhibition [4] -14.8% | activity, negative = inhibition [5] -6.71% | Potency [6] > 46 µM | Potency [7] | Potency [8] | Potency [10] | outcome [9]
active: Potency [11] 3.16 µM | Potency [14] 2.51 µM

CC(=O)N1CCC2(CC1)CCN(c1cccc(-c3ccccc3)c1)CC2
inactive: Potency [1] > 11.4 µM | activity change, negative = inhibition [2] -13.2% | activity change, negative = inhibition [4] 16.7% | activity, negative = inhibition [5] 18.6% | Potency [6] > 46 µM | Potency [7] | Potency [8] | outcome [9]
active: Potency [3] 3.98 µM

O=C(c1ccncc1)N1CCC[C@@]2(CCN(c3ccccc3)C2)C1
inactive: Potency [1] > 11.4 µM | activity change, negative = inhibition [2] -9.5% | Potency [3] | activity change, negative = inhibition [4] -16.6% | activity, negative = inhibition [5] 3.29% | Potency [6] > 46 µM | Potency [7] | Potency [8] | Potency [11] | outcome [9]
active: Potency [10] 3.16 µM

COC(=O)N1CCC2(CC1)CN(C(=O)Nc1cccc(F)c1)C2
inactive: Potency [1] > 11.4 µM | activity change, negative = inhibition [2] -2.84% | Potency [3] | activity change, negative = inhibition [4] 0.322% | activity, negative = inhibition [5] -2.22% | Potency [6] > 46 µM | Potency [7] | Potency [8] | outcome [9]

COc1ccc(NC(=O)N2CC[C@@]3(CCCN(C(=O)c4c(C)noc4C)C3)C2)cc1
inactive: Potency [1] > 11.4 µM | activity change, negative = inhibition [2] -9.74% | Potency [3] | activity change, negative = inhibition [4] -10.6% | activity, negative = inhibition [5] -10.2% | Potency [6] > 46 µM | Potency [7] | Potency [8] | Potency [12] | Potency [11] | activation [15] -0.633% | outcome [9]

CS(=O)(=O)N1CCC2(CCCN(c3ncccn3)C2)CC1
inactive: Potency [1] > 11.4 µM | activity change, negative = inhibition [2] 1.67% | activity change, negative = inhibition [4] 2.98% | activity, negative = inhibition [5] -8.29% | Potency [6] > 46 µM | Potency [7] | Potency [8] | outcome [9]
active: Potency [3] 15.8 µM

COCC(=O)N1CCC2(CCCN(Cc3nccs3)C2)CC1
inactive: Potency [1] > 11.4 µM | activity change, negative = inhibition [2] -21.8% | Potency [3] | activity change, negative = inhibition [4] -25.4% | activity, negative = inhibition [5] -1.77% | Potency [6] > 46 µM | Potency [7] | Potency [8] | outcome [9]
